# Laboratory results published in article PMC8222333, “AsCas12a ultra nuclease facilitates the rapid generation of therapeutic cell medicines”.
# B1: AGGT (dsDNA)
# DNA 1: GCTATCTAGTGCTCAGTACGCACTGAGGTAGGAAACTTCTGGCAGGACCAGGTCATGAGATCGGAAGAGCACACGTCTGAACTCCAGTCA
# DNA 2: TGACTGGAGTTCAGACGTGTGCTCTTCCGATCTCATGACCTGGTCCTGCCAGAAGTTTCCTACCTCAGTGCGTACTGAGCACTAGATAGC
# RNA: AAUUUCUACUCUUGUAGAUAGGAAACUUCUGGCAGGACC
# B2: ATGA (dsDNA)
# DNA 1: GCTATCTAGTGCTCAGTACGCACTGATGAAGGAAACTTCTGGCAGGACCAGGTCATGAGATCGGAAGAGCACACGTCTGAACTCCAGTCA
# DNA 2: TGACTGGAGTTCAGACGTGTGCTCTTCCGATCTCATGACCTGGTCCTGCCAGAAGTTTCCTTCATCAGTGCGTACTGAGCACTAGATAGC
# RNA: AAUUUCUACUCUUGUAGAUAGGAAACUUCUGGCAGGACC
# B3: CCTA (dsDNA)
# DNA 1: GCTATCTAGTGCTCAGTACGCACTGCCTAAGGAAACTTCTGGCAGGACCAGGTCATGAGATCGGAAGAGCACACGTCTGAACTCCAGTCA
# DNA 2: TGACTGGAGTTCAGACGTGTGCTCTTCCGATCTCATGACCTGGTCCTGCCAGAAGTTTCCTTAGGCAGTGCGTACTGAGCACTAGATAGC
# RNA: AAUUUCUACUCUUGUAGAUAGGAAACUUCUGGCAGGACC
# B4: AGTA (dsDNA)
# DNA 1: GCTATCTAGTGCTCAGTACGCACTGAGTAAGGAAACTTCTGGCAGGACCAGGTCATGAGATCGGAAGAGCACACGTCTGAACTCCAGTCA
# DNA 2: TGACTGGAGTTCAGACGTGTGCTCTTCCGATCTCATGACCTGGTCCTGCCAGAAGTTTCCTTACTCAGTGCGTACTGAGCACTAGATAGC
# RNA: AAUUUCUACUCUUGUAGAUAGGAAACUUCUGGCAGGACC
# B5: CCGG (dsDNA)
# DNA 1: GCTATCTAGTGCTCAGTACGCACTGCCGGAGGAAACTTCTGGCAGGACCAGGTCATGAGATCGGAAGAGCACACGTCTGAACTCCAGTCA
# DNA 2: TGACTGGAGTTCAGACGTGTGCTCTTCCGATCTCATGACCTGGTCCTGCCAGAAGTTTCCTCCGGCAGTGCGTACTGAGCACTAGATAGC
# RNA: AAUUUCUACUCUUGUAGAUAGGAAACUUCUGGCAGGACC
# B6: AGTG (dsDNA)
# DNA 1: GCTATCTAGTGCTCAGTACGCACTGAGTGAGGAAACTTCTGGCAGGACCAGGTCATGAGATCGGAAGAGCACACGTCTGAACTCCAGTCA
# DNA 2: TGACTGGAGTTCAGACGTGTGCTCTTCCGATCTCATGACCTGGTCCTGCCAGAAGTTTCCTCACTCAGTGCGTACTGAGCACTAGATAGC
# RNA: AAUUUCUACUCUUGUAGAUAGGAAACUUCUGGCAGGACC
# B7: ATGT (dsDNA)
# DNA 1: GCTATCTAGTGCTCAGTACGCACTGATGTAGGAAACTTCTGGCAGGACCAGGTCATGAGATCGGAAGAGCACACGTCTGAACTCCAGTCA
# DNA 2: TGACTGGAGTTCAGACGTGTGCTCTTCCGATCTCATGACCTGGTCCTGCCAGAAGTTTCCTACATCAGTGCGTACTGAGCACTAGATAGC
# RNA: AAUUUCUACUCUUGUAGAUAGGAAACUUCUGGCAGGACC
# B8: CCTC (dsDNA)
# DNA 1: GCTATCTAGTGCTCAGTACGCACTGCCTCAGGAAACTTCTGGCAGGACCAGGTCATGAGATCGGAAGAGCACACGTCTGAACTCCAGTCA
# DNA 2: TGACTGGAGTTCAGACGTGTGCTCTTCCGATCTCATGACCTGGTCCTGCCAGAAGTTTCCTGAGGCAGTGCGTACTGAGCACTAGATAGC
# RNA: AAUUUCUACUCUUGUAGAUAGGAAACUUCUGGCAGGACC
# B9: ATAA (dsDNA)
# DNA 1: GCTATCTAGTGCTCAGTACGCACTGATAAAGGAAACTTCTGGCAGGACCAGGTCATGAGATCGGAAGAGCACACGTCTGAACTCCAGTCA
# DNA 2: TGACTGGAGTTCAGACGTGTGCTCTTCCGATCTCATGACCTGGTCCTGCCAGAAGTTTCCTTTATCAGTGCGTACTGAGCACTAGATAGC
# RNA: AAUUUCUACUCUUGUAGAUAGGAAACUUCUGGCAGGACC
# B10: CCCC (dsDNA)
# DNA 1: GCTATCTAGTGCTCAGTACGCACTGCCCCAGGAAACTTCTGGCAGGACCAGGTCATGAGATCGGAAGAGCACACGTCTGAACTCCAGTCA
# DNA 2: TGACTGGAGTTCAGACGTGTGCTCTTCCGATCTCATGACCTGGTCCTGCCAGAAGTTTCCTGGGGCAGTGCGTACTGAGCACTAGATAGC
# RNA: AAUUUCUACUCUUGUAGAUAGGAAACUUCUGGCAGGACC
# B11: CGGG (dsDNA)
# DNA 1: GCTATCTAGTGCTCAGTACGCACTGCGGGAGGAAACTTCTGGCAGGACCAGGTCATGAGATCGGAAGAGCACACGTCTGAACTCCAGTCA
# DNA 2: TGACTGGAGTTCAGACGTGTGCTCTTCCGATCTCATGACCTGGTCCTGCCAGAAGTTTCCTCCCGCAGTGCGTACTGAGCACTAGATAGC
# RNA: AAUUUCUACUCUUGUAGAUAGGAAACUUCUGGCAGGACC
# B12: AGTC (dsDNA)
# DNA 1: GCTATCTAGTGCTCAGTACGCACTGAGTCAGGAAACTTCTGGCAGGACCAGGTCATGAGATCGGAAGAGCACACGTCTGAACTCCAGTCA
# DNA 2: TGACTGGAGTTCAGACGTGTGCTCTTCCGATCTCATGACCTGGTCCTGCCAGAAGTTTCCTGACTCAGTGCGTACTGAGCACTAGATAGC
# RNA: AAUUUCUACUCUUGUAGAUAGGAAACUUCUGGCAGGACC
# B13: CCTG (dsDNA)
# DNA 1: GCTATCTAGTGCTCAGTACGCACTGCCTGAGGAAACTTCTGGCAGGACCAGGTCATGAGATCGGAAGAGCACACGTCTGAACTCCAGTCA
# DNA 2: TGACTGGAGTTCAGACGTGTGCTCTTCCGATCTCATGACCTGGTCCTGCCAGAAGTTTCCTCAGGCAGTGCGTACTGAGCACTAGATAGC
# RNA: AAUUUCUACUCUUGUAGAUAGGAAACUUCUGGCAGGACC
# B14: AGTT (dsDNA)
# DNA 1: GCTATCTAGTGCTCAGTACGCACTGAGTTAGGAAACTTCTGGCAGGACCAGGTCATGAGATCGGAAGAGCACACGTCTGAACTCCAGTCA
# DNA 2: TGACTGGAGTTCAGACGTGTGCTCTTCCGATCTCATGACCTGGTCCTGCCAGAAGTTTCCTAACTCAGTGCGTACTGAGCACTAGATAGC
# RNA: AAUUUCUACUCUUGUAGAUAGGAAACUUCUGGCAGGACC
# B15: CCTT (dsDNA)
# DNA 1: GCTATCTAGTGCTCAGTACGCACTGCCTTAGGAAACTTCTGGCAGGACCAGGTCATGAGATCGGAAGAGCACACGTCTGAACTCCAGTCA
# DNA 2: TGACTGGAGTTCAGACGTGTGCTCTTCCGATCTCATGACCTGGTCCTGCCAGAAGTTTCCTAAGGCAGTGCGTACTGAGCACTAGATAGC
# RNA: AAUUUCUACUCUUGUAGAUAGGAAACUUCUGGCAGGACC
# How the values were obtained:
# Test in all cases: Spec-seq (native PAGE EMSA with sequencing of bound and unbound); 25 mM Tris-HCl pH 7.4, 150 mM KCl, 5 mM MgCl2, 10% glycerol, 1 mM DTT, 40 ng/uL salmon sperm DNA; 400 nM Cas12a, 480 nM crRNA, 50 nM library, 37 C 1 h; native PAGE at room temperature; high values mean tight binding
# Details in all cases: protein: recombinant
# dAsCas12a Ultra = dAsCas12a Ultra (Acidaminococcus sp., UniProt U2UMQ6 1-1307, M537R;F870L;D908A;E993A;D1235A)
# dAsCas12a S542R = dAsCas12a S542R (Acidaminococcus sp., UniProt U2UMQ6 1-1307, S542R;D908A;E993A;D1235A);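 note: relative affinity from the bound to unbound sequence frequency ratio in Spec-seq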
# d-enCas12a = d-enCas12a (Acidaminococcus sp., UniProt U2UMQ6 1-1307, E174R;S542R;K548R;D908A;E993A;D1235A)
# d-enCas12a-Ultra = d-enCas12a-Ultra (Acidaminococcus sp., UniProt U2UMQ6 1-1307, E174R;S542R;K548R;M537R;F870L;D908A;E993A;D1235A);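 note: relative affinity from the bound to unbound sequence frequency ratio in Spec-seq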
# dAsCas12a E174R = dAsCas12a E174R (Acidaminococcus sp., UniProt U2UMQ6 1-1307, E174R;D908A;E993A;D1235A);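 note: relative affinity from the bound to unbound sequence frequency ratio in Spec-seq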
# dAsCas12a K548R = dAsCas12a K548R (Acidaminococcus sp., UniProt U2UMQ6 1-1307, K548R;D908A;E993A;D1235A)
Binder,binding signal (dAsCas12a Ultra),binding signal (dAsCas12a S542R),binding signal (d-enCas12a),binding signal (d-enCas12a-Ultra),binding signal (dAsCas12a E174R),binding signal (dAsCas12a K548R)
B1,-8.68 lnKA,-8.5 lnKA,-5.71 lnKA,-3.43 lnKA,,
B2,-8.29 lnKA,-7.95 lnKA,-5.35 lnKA,-3.17 lnKA,-8.88 lnKA,
B3,-7.06 lnKA,-7.77 lnKA,-5.38 lnKA,-2.2 lnKA,-5.98 lnKA,
B4,-8.43 lnKA,-7.93 lnKA,-2.11 lnKA,-0.526 lnKA,-8.14 lnKA,-8.98 lnKA
B5,-8.87 lnKA,-8.41 lnKA,-6.11 lnKA,-3.44 lnKA,,
B6,-8.77 lnKA,-8.41 lnKA,-3.79 lnKA,-1.18 lnKA,-8.75 lnKA,
B7,-8.98 lnKA,-8.67 lnKA,-5.72 lnKA,-3.21 lnKA,,
B8,-6.9 lnKA,-7.68 lnKA,-5.18 lnKA,-2.06 lnKA,-6.59 lnKA,
B9,-8.76 lnKA,-8.17 lnKA,-5.28 lnKA,-3.12 lnKA,-8.75 lnKA,
B10,-8.74 lnKA,-4.35 lnKA,-1.8 lnKA,-0.387 lnKA,-8.52 lnKA,
B11,-8.98 lnKA,,-6.24 lnKA,-3.42 lnKA,,
B12,-8.75 lnKA,-8.14 lnKA,-2.3 lnKA,-0.544 lnKA,-8.31 lnKA,-7.9 lnKA
B13,-7.53 lnKA,-8.1 lnKA,-5.7 lnKA,-3.13 lnKA,-7.6 lnKA,
B14,-8.9 lnKA,-8.18 lnKA,-4.88 lnKA,-1.91 lnKA,-8.38 lnKA,
B15,-8.97 lnKA,-8.32 lnKA,-5.69 lnKA,-3.27 lnKA,-8.31 lnKA,
